The text below walks through data of the OligoGym collection.
Also: reference of the scale not given here.

The target of one experiment is RPS6KA5. Put plainly: pooled miR-30 sensor sort-seq; sequence = guide strand. Conditions: shRNA.
Consider TTTTTATGCACACACTTTCGAC, for which the sensor-assay potency score (higher = more potent) is -1.13.
With TTCATCTCGAATGACTGGCTTA, the sensor-assay potency score (higher = more potent) was 0.378.
TAATTCATCTCGAATGACTGGC yielded a sensor-assay potency score (higher = more potent) of 0.637.
On the same count and under the same terms, next, TTCTTCATGATTTCCACCGCGC: 0.302; TACAGCTGAAACAAGCTTCCTC: 0.279; TTCTCCTAGATATCTCAGCTTG: -0.946.
Still for that read-out and setting: then TTTCTGTGAACTCTTCTGCAAA, with -1.11.
In the case of TTTTTCTCCATCAACAGTGAAA, the sensor-assay potency score (higher = more potent) is -1.03.
The same measure, in the same setting: next, TTTGTTTGGATCTACTGTGAGA: -1.04; TACACGTCAAACTTCGGTCATG: -0.748; TTGCTGATTATTTTGACTGCAA: 0.0107.

A further experiment concerns the target RRP12. The description is as above. Conditions: shRNA.
With TATGTAACTTCACAGCATCGAC, the sensor-assay potency score (higher = more potent) was -0.864.
The same measure, in the same setting: next, TCGACTGTCAGGTCACTCCTTC: -0.238; TTGTTGTCATCAGAGCAGCGAA: -1.32; TTTCTGGTGCTTGAGCTTCTGG: -0.862.
The same measure, in the same setting: next, TCAACTTAGCTGAGACACCAGA: -0.378; TTGCTCTCTAGGTAGGGCCGGA: -0.614.
On the same count and under the same terms, next, TAGATCTTAGATTCCACTGTGC: 0.564; TTCAACTTAGCTGAGACACCAG: -0.063; TGCAGCTTCATCTTCTTCCTGC: 0.0542.
For TTGTAAATCATTCTCACTGGGA, the sensor-assay potency score (higher = more potent) was determined as 0.0361.
On the same count and under the same terms, next, TTGAGCTCTGCTGACAGGGTGC: -0.0342; TAACTTCACAGCATCGACTGTC: 0.541.
